Data: PubChem BioAssay (NCATS)
Inconclusive results are not listed. Active and inactive are the calls of the source. Calls follow the shape of the dose curve; as a rule, active = well fitted inhibition curve with a large enough effect; inconclusive = small, poorly fitted or top-dose-only effect; inactive = flat fitted curve, though single readings scatter.

Assays:
CRL-7250 = normal cell line; assay: Cytotoxic Profiling of Annotated Libraries Using Quantitative High-Throughput Screening (AID 1296008); conditions: Five cell lines viability, CellTiter-Glo ATP luminescence, 48-72 h; active compounds read low; as to max response: % is scaled to controls: 0 for no effect and ±100 for the full control effect
Summary of the method: (§1)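 Cells exposed to compounds for 48 or 72 hr at 37 degrees Celsius. Viability read as ATP-coupled luminescence with CellTiter-Glo after 10 min at room temperature.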

HEK293 = assay: as above; conditions: Five cell lines viability, CellTiter-Glo ATP luminescence, 48-72 h; active compounds read low
Summary of the method: as §1

HaCat [1] = assay: as above; conditions: Five cell lines viability, CellTiter-Glo ATP luminescence, 48-72 h; active compounds read low
Summary of the method: as §1

NIH3T3 = assay: as above; conditions: Five cell lines viability, CellTiter-Glo ATP luminescence, 48-72 h; active compounds read low
Summary of the method: as §1

HACAT [2] = assay: qHTS assay to identify novel small-molecules to repurpose for Merkel cell carcinoma treatment (AID 1296009); conditions: MCC and control cell lines, CellTiter-Glo viability, 72 h; at 44.8 µM (top of the series) unless noted
Summary of the method: (§2)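 Cells were treated for 72 hr at 37 degree celsius with compounds in 8- or 11-point dose response. Viability was read by CellTiter-Glo luminescence, normalized to no-cell (cytotoxicity) and DMSO controls.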

HEK293T = assay: as above; conditions: MCC and control cell lines, CellTiter-Glo viability, 72 h; at 44.8 µM (top of the series) unless noted
Summary of the method: as §2

JCK = assay: qHTS profiling for inhibitors of Plasmodium falciparum proliferation (AID 504749);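 also: 0% = DMSO vehicle and full inhibition = artemisinin control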; conditions: P. falciparum in erythrocytes, SYBR Green DNA, 72 h; series mostly up to 28.7 µM
Summary of the method: (§3)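 P. falciparum-infected erythrocytes (0.3% parasitemia, 2.5% hematocrit) incubated with compound 72 h at 37 C, 5% CO2. Parasite DNA detected by SYBR Green after lysis, overnight at room temperature; normalised to 0.29 uM artemisinin and DMSO.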

N140 = assay: as above; conditions: P. falciparum in erythrocytes, SYBR Green DNA, 72 h; series mostly up to 28.7 µM
Summary of the method: as §3

P93_24 = assay: as above; conditions: P. falciparum in erythrocytes, SYBR Green DNA, 72 h; series mostly up to 28.7 µM
Summary of the method: as §3

P94_40 = assay: as above; conditions: P. falciparum in erythrocytes, SYBR Green DNA, 72 h; series mostly up to 28.7 µM
Summary of the method: as §3

PAD = assay: as above; conditions: P. falciparum in erythrocytes, SYBR Green DNA, 72 h; series mostly up to 28.7 µM
Summary of the method: as §3

PC15 = assay: as above; conditions: P. falciparum in erythrocytes, SYBR Green DNA, 72 h; series mostly up to 28.7 µM
Summary of the method: as §3

PC26 = assay: as above; conditions: P. falciparum in erythrocytes, SYBR Green DNA, 72 h; series mostly up to 28.7 µM
Summary of the method: as §3

PC49 = assay: as above; conditions: P. falciparum in erythrocytes, SYBR Green DNA, 72 h; series mostly up to 28.7 µM
Summary of the method: as §3

SC27B = assay: as above; conditions: P. falciparum in erythrocytes, SYBR Green DNA, 72 h; series mostly up to 28.7 µM
Summary of the method: as §3

TAB109 = assay: as above; conditions: P. falciparum in erythrocytes, SYBR Green DNA, 72 h; series mostly up to 28.7 µM
Summary of the method: as §3

TAB113 = assay: as above; conditions: P. falciparum in erythrocytes, SYBR Green DNA, 72 h; series mostly up to 28.7 µM
Summary of the method: as §3

TAB165 = assay: as above; conditions: P. falciparum in erythrocytes, SYBR Green DNA, 72 h; series mostly up to 28.7 µM
Summary of the method: as §3

W2 = assay: as above; conditions: P. falciparum in erythrocytes, SYBR Green DNA, 72 h; series mostly up to 28.7 µM
Summary of the method: as §3
Also: nearly all actives have a fitted effect of over 60% in size.

CC(C)=CCC[C@@](C)(O)[C@H]1CC=C(C)CC1
inactive: max response (CRL-7250) 1.58% | outcome (HEK293) | outcome (HaCat [1]) | max response (NIH3T3) -5.4% | outcome (HACAT [2]) | outcome (HEK293T)

O=C(O)CCCCC1CCSS1 (stereo not given)
inactive: Potency (JCK) | Potency (N140) | Potency (P93_24) | Potency (P94_40) | Potency (PAD) | Potency (PC15) | Potency (PC26) | Potency (PC49) | Potency (SC27B) | Potency (TAB109) | Potency (TAB113) | Potency (TAB165) | Potency (W2) | max response (CRL-7250) -4.66% | max response (HEK293) 0.811% | outcome (HaCat [1]) | max response (NIH3T3) 1.45% | outcome (HACAT [2])

O=C(CCBr)N1CCN(C(=O)CCBr)CC1
inactive: Potency (JCK) | Potency (N140) | Potency (P93_24) | Potency (P94_40) | Potency (PAD) | Potency (PC15) | Potency (PC26) | Potency (PC49) | Potency (SC27B) | Potency (TAB109) | Potency (TAB113) | Potency (TAB165) | Potency (W2) | max response (CRL-7250) -5.81% | max response (HEK293) 0.232% | max response (HaCat [1]) -10.3% | outcome (NIH3T3)

CC[C@]12CCCN3CCc4c(n(c5ccccc45)[C@@](O)(C(=O)OC)C1)[C@@H]32
inactive: outcome (CRL-7250) | max response (HEK293) 0.673% | outcome (HaCat [1]) | outcome (NIH3T3) | outcome (HACAT [2])

CCN[C@H]1CN(CCCOC)S(=O)(=O)c2sc(S(N)(=O)=O)cc21
inactive: max response (CRL-7250) 2.64% | max response (HEK293) -2.35% | outcome (HaCat [1]) | outcome (NIH3T3) | outcome (HACAT [2])

CNc1c2c(nn1C)CCCC2
inactive: Potency (JCK) | Potency (N140) | Potency (P93_24) | Potency (P94_40) | Potency (PAD) | Potency (PC15) | Potency (PC26) | Potency (PC49) | Potency (SC27B) | Potency (TAB109) | Potency (TAB113) | Potency (TAB165) | Potency (W2) | max response (CRL-7250) 2.3% | max response (HEK293) -6.59% | outcome (HaCat [1]) | max response (NIH3T3) 4.21% | outcome (HACAT [2])

Nc1ccncc1N
inactive: Potency (JCK) | Potency (N140) | Potency (P93_24) | Potency (P94_40) | Potency (PAD) | Potency (PC15) | Potency (PC26) | Potency (PC49) | Potency (SC27B) | Potency (TAB109) | Potency (TAB113) | Potency (TAB165) | Potency (W2) | max response (CRL-7250) -6.31% | max response (HEK293) -11.7% | outcome (HaCat [1]) | max response (NIH3T3) -1.29% | outcome (HACAT [2])

CCCCCCCCCCCCCCCCC(C(=O)O)C(O)(CC(=O)O)C(=O)O (stereo not given)
inactive: Potency (JCK) | Potency (N140) | Potency (P93_24) | Potency (P94_40) | Potency (PAD) | Potency (PC15) | Potency (PC26) | Potency (PC49) | Potency (SC27B) | Potency (TAB109) | Potency (TAB113) | Potency (TAB165) | outcome (CRL-7250) | outcome (HEK293) | max response (HaCat [1]) 2.76% | max response (NIH3T3) 0.574% | outcome (HEK293T)

CC(=O)SC[C@@H](Cc1ccccc1)C(=O)NCC(=O)OCc1ccccc1
inactive: Potency (JCK) | Potency (N140) | Potency (P93_24) | Potency (P94_40) | Potency (PAD) | Potency (PC15) | Potency (PC26) | Potency (PC49) | Potency (SC27B) | Potency (TAB109) | Potency (TAB113) | Potency (TAB165) | Potency (W2) | outcome (CRL-7250) | max response (HEK293) -5.72% | outcome (HaCat [1]) | max response (NIH3T3) -11.9% | outcome (HACAT [2])

Cc1cc(-n2nc3ccc(Cl)cc3n2)c(O)c(C(C)(C)C)c1
inactive: Potency (JCK) | Potency (PC15) | Potency (PC26) | Potency (PC49) | Potency (SC27B) | Potency (W2) | max response (CRL-7250) -3.44% | max response (HEK293) 4.97% | outcome (HaCat [1]) | max response (NIH3T3) 3.2% | outcome (HACAT [2])

O=C(O)COC(=O)Cc1ccccc1Nc1c(Cl)cccc1Cl
inactive: Potency (JCK) | Potency (N140) | Potency (P94_40) | Potency (PAD) | Potency (PC15) | Potency (PC26) | Potency (PC49) | Potency (SC27B) | Potency (TAB109) | Potency (TAB113) | Potency (TAB165) | Potency (W2) | outcome (CRL-7250) | max response (HEK293) -1.3% | outcome (HaCat [1]) | max response (NIH3T3) 1.68% | outcome (HACAT [2])
